Test results as given in PubChem BioAssay AID504832 (National Center for Advancing Translational Sciences (NCATS), 2011).
The campaign covered roughly 310,000 compounds. About 18,000 (5.8%) were called active. Inconclusive results (about 22%) are left out. This excerpt belongs to a sample that is enriched for actives. Unmarked numbers belong to inactive results. Calls come from the whole dose curve; as a rule, active = well fitted inhibition curve with a large enough effect; inconclusive = small, poorly fitted or top-dose-only effect, or another doubt; inactive = no such curve, though single readings can be large or run the other way.

Test: Primary qHTS for delayed death inhibitors of the malarial parasite plastid, 48 hour incubation
Conditions: P. falciparum luciferase growth in erythrocytes; series mostly up to 28.7 µM; activity change, negative = inhibition: at the top concentration
In short: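 First compound was added to culture medium, then infected red cells at 0.1% parasitemia and 2% hematocrit (final). After incubation at 37 C under 5% CO2, luciferase detection reagent was dispensed and light output recorded.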
% is set by controls: 0 for no effect and ±100 for the full control effect; potency is the fitted concentration of half-maximal effect.

Row | SMILES | activity change, negative = inhibition [%] | Potency
1 | CC1CCc2sc(C(=O)NCC(c3ccco3)N3CCCCC3)cc2C1 (stereo unspecified) |  | 7.38 µM (active)
2 | Cc1nn(Cc2ccccc2)c(C)c1C(=O)NCCCN1CCCC1=O | 9.89 | 
3 | CC1CCCC(NC(=O)c2cc(S(=O)(=O)N3CCCCC3)ccc2Cl)C1C (stereo unspecified) |  | 13.1 µM (active)
4 | CC(C)c1ccc(Cc2nnc(NCCCO)[nH]c2=O)cc1 | -16.3 | 
5 | Cc1ccc(-c2nnn(CC(=O)N(Cc3ccco3)C(C(=O)NC(C)(C)C)c3ccncc3)n2)o1 (stereo unspecified) |  | 14.7 µM (active)
6 | O=C(c1ccc(OC2CCN(C/C=C/c3ccc(F)cc3)CC2)cc1)N1CCCCC1 |  | 11.7 µM (active)
7 | Cc1nnc(N/N=C/c2ccccn2)[nH]c1=O |  | 2.33 µM (active)
8 | O=C(Nc1ccc(N2CCN(C(=O)c3ccccc3)CC2)c(Cl)c1)c1ncn[nH]1 |  | 11.7 µM (active)
9 | CCCCCCCCCCCCN1C(=O)CSC1c1cccnc1 (stereo unspecified) |  | 1.85 µM (active)
10 | CN(CC(=O)Nc1ccc(Cl)c(C(F)(F)F)c1)C(=O)CCC(=O)c1ccccc1 | -24.2 | 
11 | NC(=O)Cn1cc(/C=N\NS(=O)(=O)c2ccccc2)c2ccccc21 | 43.9 | 
12 | COc1ccc(/C=C/c2c(-c3cccc(C)c3)oc3ccc(-c4ccc5c(c4)OCO5)cc23)cc1 | 13.5 | 
13 | CCOC(=O)c1ccc(NC(=S)N2CCN(c3ccccn3)CC2)cc1 | 15 | 
14 | CCOc1ccccc1NC(=O)NC1CCCCCCC1 | -19.6 | 
15 | CCOC(=O)C1=C(CNC2CCCCC2)NC(=O)NC1c1cc(C)ccc1C (stereo unspecified) |  | 10.4 µM (active)
16 | CCC(C)C(N=C1NS(=O)(=O)c2ccccc21)C(=O)N1CCC(C)CC1 (stereo unspecified) | -15 | 
17 | O=C(NCC(=O)N1CCCCCCC1)c1ccccc1Cl | 51.7 | 
18 | O=C(COc1ccccc1)NCCc1nc2ccccc2[nH]1 | 6.88 | 
19 | CC(C)[C@@H](NC(=O)OC(C)(C)C)C(=O)NCC1CCC(C(=O)N[C@@H](Cc2ccccc2)C(=O)O)CC1 (stereo partly specified) | -7.46 | 
20 | COc1ccc(NS(=O)(=O)c2ccc3oc(SCC(N)=O)nc3c2)cc1 | -1.65 | 
21 | Cc1cc(/C=C2/SC(=O)N(CC(=O)N3CCCC3)C2=O)c(C)n1C | 5.8 | 
22 | COc1ccc(NC(=S)NC2CCS(=O)(=O)C2)cc1 (stereo unspecified) | 6.45 | 
23 | O=C(O)CSCC(=O)Nc1cccc(C(F)(F)F)c1 | 7.05 | 
24 | COc1cccc(-n2c(=S)sc3c(=O)n(-c4ccccc4C)c(SCC(=O)O)nc32)c1 | 8.96 | 
25 | O=C(Nc1ncccn1)c1cccs1 | 22.9 | 
26 | CC(=O)c1nn(-c2cccc(C(F)(F)F)c2)c(=O)[nH]c1=O | -16.7 | 

Row | SMILES | activity change, negative = inhibition [%] | Potency
27 | CCOC(=O)Cc1csc(SCC(=O)Nc2ccc(C)cc2F)n1 | 1.53 | 
28 | Cc1cc(NC(=O)COc2ccc([N+](=O)[O-])cc2)no1 | -10.4 | 
29 | O=C(c1cc(-c2ccco2)nc2ccccc12)N(Cc1nnc(-c2ccc(Cl)cc2)o1)C1CC1 |  | 4.15 µM (active)
30 | COc1cccc(C(=O)Nc2cccnc2)c1OC | 18.7 | 
31 | Cc1ccc(F)cc1NC(=O)Cc1nn(C)c(=O)c2ccccc12 | -15.9 | 
32 | COc1ccc(F)cc1S(=O)(=O)NCC(c1ccc2c(c1)OCO2)N1CCN(C)CC1 (stereo unspecified) | 0.254 | 
33 | COc1ccc(OC)c(NC(=O)c2ccc3c(c2)CCN3S(C)(=O)=O)c1 | -15.2 | 
34 | COc1ccc(NS(=O)(=O)c2ccc(NC(C)=O)cc2)cc1OC | -1.61 | 
35 | Cc1cccc(Cn2c(N3CCN(c4ccccc4)CC3)nc3c2c(=O)n(C)c(=O)n3C)c1 | -26.6 | 
36 | Cc1ccc(C(=O)N(CC(=O)NC2CCCC2)c2ccc(F)cc2)s1 | -0.117 | 
37 | COc1cc(C(=O)OCC(=O)NC(C)CCc2ccccc2)cc(OC)c1OC (stereo unspecified) | -10.2 | 
38 | COC(=O)c1ccc(NC(=O)c2cc3c(CO)cnc(C)c3oc2=Nc2cccc(C(N)=O)c2)cc1 | 10.2 | 
39 | COC(=O)[C@H](Cc1ccccc1)NC(=O)Nc1ccc(OC)cc1 | -8.2 | 
40 | O=C(O)CCCn1c(=O)c2cccn2c2ccc(F)cc21 | 25.8 | 
41 | CCOc1ccc(C(=O)CCN2CCOCC2)cc1 | -9.9 | 
42 | O=C(Nc1ccccc1C(F)(F)F)N1CCCC1c1cccnc1 (stereo unspecified) | 11 | 
43 | O=C(NCCNc1ccccc1[N+](=O)[O-])c1ccccc1F | 192 | 
44 | CCc1ccccc1S(=O)(=O)Cc1ccc(C(=O)NCCc2ccccc2)o1 | -4.64 | 
45 | CCCCNC(=O)C1(O)c2ccccc2NC(=O)N1c1ccc(Cl)cc1 (stereo unspecified) | 0.406 | 
46 | CCOC(=O)Cc1csc(NC(=O)C(C)(C)C)n1 | 34.9 | 
47 | CC1(C)NC(=O)N(CC(=O)N2CCN(S(=O)(=O)c3ccccc3F)CC2)C1=O | 16.7 | 
48 | N#Cc1cc([N+](=O)[O-])ccc1NCC1CCCO1 (stereo unspecified) | -12.1 | 
49 | COc1ccccc1OCCNC(=O)CCNC(=O)c1ccccc1Cl | 2.48 | 
50 | COc1ccc(CCNC(=O)c2ccc3c(c2)NC(=O)C(N2CCOCC2)S3)cc1OC (stereo unspecified) | -14.3 | 
51 | Cc1ccc(C23CC4CC(CC(C(=O)NCC(=O)O)(C4)C2)C3)cc1 | 18.8 | 
